Screen size: about 48,000 compounds; about 13,000 (27%) showed an effect of 50% or more. This is one part of the list.
Test system: Wolbachia pipientis
Test: Anti-Wolbachia Cell-Based Screen
Format: functional
Parameters: scale not given: in the data most compounds retested in dose-response had high values
Settings: 5 µM

SMILES	Percent Effect
O=C(Nc1cc(C(F)(F)F)c[nH]c1=O)C1CCCNC1 (stereo not given)	107.9%
Cc1nn(C)cc1-c1ccnc(N2CCCN(CC(C)C)CC2)n1	87.41%
Cc1cc(CNC(=O)NCc2cccs2)no1	116.2%
CCN1CC2(CCC1=O)CCN(C(=O)c1ccc(Cl)cc1O)CC2	-7.361%
COc1ccc(OCC(C)NS(C)(=O)=O)cc1 (stereo not given)	-2.499%
Cc1nc(CN(C)C(=O)Nc2cccc(COC(C)C)c2)no1	-5.04%
N#Cc1ccnc(N2CCN(CC(O)c3cccc(F)c3)CC2)c1 (stereo not given)	-9.554%
Cc1nc(-c2ccccc2)cc2nn(CC(N)=O)c(=O)n12	117.5%
c1cnn(CC2CCCN2Cc2noc(C3CC3)n2)c1 (stereo not given)	88.48%
CN1CCN(C2CCN(CCOc3ccc(C#N)cc3)CC2)C1=O	102.1%
Cc1cnc(C)c(N2CCN(CCCc3[nH]nc(C)c3C)CC2)n1	13.39%
CC(CNC(=O)c1cnc[nH]1)Oc1ccc(Cl)cc1 (stereo not given)	110.7%
COCCN1CCC(CNC(=O)C2(c3cccc(C)c3)CC2)CC1	2.355%
Cc1cccc(N2CCCC2c2nc(C)ncc2CN(C)C)n1 (stereo not given)	143.5%
Cc1ccc(Oc2ncccc2CNC(=O)C2COC(=O)N2)c(F)c1F (stereo not given)	65.92%
Cc1nonc1C1CCCN1CCC(=O)N1CCc2ccccc2C1 (stereo not given)	3.529%
CCc1ccc(CN(CCN(C)C)Cc2ccc(C)s2)nc1	19.31%
O=C(O)[C@@H]1CN(C(=O)c2ccc3[nH]nnc3c2)C[C@H]1c1cccc(F)c1	0.7419%
CCn1nc2c(cc1=O)CN(CCOc1ccc(C#N)cc1)CC2	2.029%
CC(NC(=O)CCCc1ccc(Cl)cc1)c1n[nH]c(=O)[nH]1 (stereo not given)	26.11%
Cc1cc(F)ccc1NCC(=O)NCC(F)(F)F	8.632%
COCCN(C)C(C)c1cccc(S(N)(=O)=O)c1 (stereo not given)	128.5%
CO[C@H]1CNC[C@@H]1NC(=O)c1cc(C)nc2ccc(C)cc12	-4.766%
CN(C)CCO[C@@H]1CC[C@H]2[C@H]1OCCN2C(=O)c1ccncc1	113.2%
CCc1nccn1C1CCCN(C(=O)c2ccc(-n3ccnc3)cc2)C1 (stereo not given)	94.46%
N#Cc1csc(CN(CC(=O)N2CCCC2)CC2CCCO2)c1 (stereo not given)	4.573%
CS(=O)(=O)N1CC[C@]2(O)CCN(c3ccnc(N)n3)C[C@@H]2C1	-18.71%

SMILES	Percent Effect
CC(=O)N1CCC(c2cnc(NC3CCOCC3)cn2)CC1	89.11%
CN1CCN(C(=O)c2ccc(Cn3cc(Br)cn3)cc2)CC1	-6.635%
COc1ccc(C(=O)NCC(=O)N(Cc2ccsc2)C2CC2)cc1OC	-17.21%
CN(C)c1cc2c(nn1)CCN(C(=O)c1cc3c(s1)CCC3)C2	9.509%
Cc1ccc(NC(=O)N2CCCC(O)(CO)CC2)cc1Cl (stereo not given)	-14.19%
O=S(=O)(NCCn1ccc(-c2ccncc2)n1)C1CC1	-3.151%
O=C(c1cc(C2CC2)[nH]n1)N1CCN(c2nccs2)CC1	-6.646%
CCOc1ccc(S(=O)(=O)NC(=O)CCC2CCCO2)cc1 (stereo not given)	0.3257%
COc1ccc(CC(=O)N2CCC(c3nncn3C)CC2)cc1F	-9.824%
CC(C)c1noc(-c2ccc(NCc3noc(C(C)C)n3)nc2)n1	-9.684%
O=C(NCc1cnc2n1CCN(CC1CCOCC1)C2)c1ccno1.O=C(O)C(F)(F)F	-43.24%
CC(C)c1cnc(CN(C)C2CCN(CCn3cc(C#N)cn3)C2)o1 (stereo not given)	95.34%
Cc1cncnc1C1CCN(CC(N)=O)CC1	132.7%
Cc1cc(F)ccc1C(=O)N1C[C@@H]2COC[C@]2(CN(C)C)C1.O=C(O)C(F)(F)F	-5.19%
O=C(C1CCOCC1)N1C[C@@H]2OCCN(CCN3CCCC3)[C@@H]2C1	-5.298%
CCn1ncc2c1NC(=O)CC2c1cnc(-c2ccccn2)nc1 (stereo not given)	-2.059%
COc1cc2nc(NCc3cc(C)on3)nc(N)c2cc1OC	-8.416%
CC(=O)N1CC[C@H]2NC(=O)N(Cc3ccccc3)C(=O)[C@H]21	6.922%
CCc1nc(C2CCCN2CCc2cccs2)no1 (stereo not given)	-1.558%
CN(CCC#N)C(=O)CN1CCC(c2cc3ccccc3[nH]2)CC1	-2.857%
Cc1cccc(-c2noc([C@@H]3C[C@@H](O)CN3Cc3ccc(CO)o3)n2)c1	5.801%
O=C(O)c1cc(-c2cccs2)nc2c(Br)cnn12	100.3%
Cc1occc1C(=O)N1CCO[C@H]2[C@H](Oc3cccnc3)CC[C@@H]21.O=C(O)C(F)(F)F	-18.12%
CCNC(=O)c1ccnc(N2CCCC(COc3ccccc3C)C2)c1 (stereo not given)	3.224%
COCCNC(=O)[C@H]1C[C@H]2OCC[C@H]2N(Cc2ccoc2)C1.O=C(O)C(F)(F)F	2.424%
Cc1ccc(CN2CC[C@H](c3nnc(-c4ccco4)o3)C2)cc1	-0.8562%
CC(C)CN1CCC(c2nc3c([nH]2)CC(C)(C)CNC3=O)C1 (stereo not given)	-15.84%

SMILES	Percent Effect
O=C(C1CC1)N1C[C@@H](F)[C@@H](OCc2nc3ccccc3[nH]2)C1	-5.445%
Cc1ccoc1C(=O)N1CCOC2(CCCC2)C1	-7.54%
O=C(NCc1cccs1)C1CN(C(=O)c2cccs2)CC12CCOCC2 (stereo not given)	-10.89%
NC(=O)CSc1ccccc1NCc1nc(Cc2ccccc2)no1	-16.37%
O=C(NCc1cccnc1)N1CCc2ncnc(NC3CC3)c2CC1.O=C(O)C(F)(F)F	96.91%
CN(Cc1ncnn1C)C(=O)c1ccccc1NCc1ccccc1	-8.23%
CCc1ncc2c(n1)CN(C(=O)c1c(C)[nH]c(C(C)=O)c1C)C2	1.251%
Cc1cc(Nc2ccc(F)cn2)cc(C2CCCN2)n1 (stereo not given)	111.9%
CS(=O)(=O)N1C[C@@H]2OCC(=O)N(CC3CCC3)[C@@H]2C1	-1.197%
Cc1noc(COCC(=O)Nc2ncccc2Br)n1	-14.88%
Cc1ccc(CN2CCC3(CC2)CC(c2cccnc2)C(=O)N3C)o1.O=C(O)C(F)(F)F.O=C(O)C(F)(F)F (stereo not given)	111.7%
COc1ccc([C@@H]2CN(C(=O)CCn3cccn3)C[C@H]2NC(C)=O)cc1	10.72%
O=C(C1CC1)N1CCc2nc(C3CCN(C(=O)C4CC4)C3)nc(O)c2C1 (stereo not given)	98.35%
O=C(C1CCSCC1)N1CC[C@H]2OCC[C@@]2(COCC2CC2)C1	-16.75%
Cc1nnc(SCCCNC(=O)Nc2ccc3c(c2)OCO3)s1	7.014%
Cc1ccc(CN(CCN(C)C)Cc2nc3ccccc3[nH]2)s1	-0.2455%
CN(CCC(=O)NC1CC1)Cc1ccc(Cl)s1	-12.79%
Cc1nc(C)n(CC2CCCN(CCc3ccccc3)C2)n1 (stereo not given)	91.53%
O=C(NCc1cccnc1)C1=NOC2(CCN(C(=O)N3CCCC3)C2)C1.O=C(O)C(F)(F)F (stereo not given)	-7.099%
Cc1[nH]c2c(C)ccc(C)c2c1CC(=O)NCCNc1cccnc1	0.5336%
CC1(C)COCCN1C(=O)Cc1csc(Cc2ccccn2)n1	-7.387%
CC(C)CN1CCCn2nc(CNC(=O)Cc3cccc(O)c3)cc2C1	6.027%
O=C(NCC1CC1)C1CN(C(=O)c2cccc(Cl)c2)CC12CCOCC2 (stereo not given)	-0.2514%
C[C@@H]1CN(C2(C(=O)N3CCSCC3)Cc3ccccc3C2)C[C@H](C)O1	1.613%
Cc1noc(C)c1CCC(=O)N1CCCC(n2ccnc2C)C1 (stereo not given)	-0.2444%
CCCC1(CO)CCCN(Cc2nccs2)C1 (stereo not given)	-16.5%
Cc1noc(C)c1CC(=O)N1CCCC(n2ccnc2C)C1 (stereo not given)	104.6%

SMILES	Percent Effect
N[C@H]1CN(C(=O)Cc2ccc(Cl)c(Cl)c2)C[C@@H]1C1CC1	0.666%
Cc1noc(CCCC(=O)NC(C)c2cccnc2)n1 (stereo not given)	-10.11%
CCN(C(=O)CN1CCCC1c1ccc(F)cc1)c1ccccc1C (stereo not given)	-2.599%
Cc1occc1C(=O)N1CCCC1c1ccc(C(=O)N2CCOCC2)s1 (stereo not given)	1.721%
COc1ncccc1C(=O)N1CCCC(n2ccnc2C)C1 (stereo not given)	125.3%
O=C(NCCn1ccc(-c2ccccn2)n1)C1CC1	-0.9217%
CC(C)N(C)Cc1ncn2c1CN(C(=O)C1CCCO1)CCC2 (stereo not given)	102%
Cc1ccccc1C(=O)N1C[C@@H](O)[C@H](N2CCOCC2)C1	137.5%
CC(Cn1ccnc1)NS(=O)(=O)Cc1ccc(F)cc1 (stereo not given)	-3.68%
NCC1CN(c2nc(-c3cccnc3)nc3c2CCNCC3)CCO1 (stereo not given)	-59.49%
CCOc1cccc2c1OCC(=O)N(c1ccc(N(C)C)cc1)C2	138.3%
CCc1nc(N)sc1C(=O)N1CCCC(CCc2ccccc2C)C1 (stereo not given)	1.755%
COc1ccc(CC(=O)N2CCc3nnc(N(C)C)cc3C2)cc1F	-3.012%
Cc1nc(CN(C)C2CCN(Cc3c(C)noc3C)C2)no1 (stereo not given)	-3.836%
CC(C#N)CNC(=O)Nc1ccc(-c2ccc[nH]2)cc1 (stereo not given)	-13.54%
NC(=O)COc1cccc(C(=O)N2CCCC(n3ccnc3)C2)c1 (stereo not given)	2.122%
CC(C)c1nc2n(n1)CC(Nc1ncnc3ccccc13)CC2 (stereo not given)	-42.74%
CNS(=O)(=O)c1ccsc1C(=O)OC	1.281%
O=C(c1cc[nH]n1)N1CC[C@@H]2CN(Cc3cccnc3)S(=O)(=O)[C@@H]2CC1	-2.568%
CCN(CC)C(=O)CCNC(=O)c1c[nH]c2ccc(OC)cc12	24.42%
N#Cc1cccnc1N1CCN(C(=O)c2cccs2)CC1	-4.28%
CCc1n[nH]c(C2CN(C(=O)c3ncoc3CC)CCO2)n1 (stereo not given)	97.1%
N#Cc1ccc(SCCC(=O)O)cc1	-2.439%
Cc1cc(N)nc(SC2CCN(c3ccccc3)C2=O)n1 (stereo not given)	-22.79%

Source: ChEMBL document CHEMBL3988442, “University of Dundee, Small-Polar-MMV Screening Library” (2021)
